The nature of assay [1]: NCI Yeast Anticancer Drug Screen. Data for the rad50 strain (AID 155).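 Also: 0% = growth of vehicle-only cultures of the same strain.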 Particulars: S. cerevisiae rad50 strain growth inhibition; at 50.0 µM; hits give high values. A digest of the protocol:
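Inhibition values express reduced yeast growth in compound-treated cultures relative to vehicle-treated controls.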

Assay [2] is described as follows: NCI Yeast Anticancer Drug Screen. Data for the mec2-1 strain (AID 157). The following applies: S. cerevisiae mec2-1 strain, at 50.0 µM, hits give high values. In outline: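 Readout is yeast growth inhibition, normalised to vehicle-treated controls, in the mec2-1 strain exposed to compound.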
Assay [3] in a line: NCI Yeast Anticancer Drug Screen. Data for the sgs1 mgt1 strain (AID 161).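 Also: 0% = growth of cultures given vehicle only.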 The following applies: S. cerevisiae sgs1 mgt1 strain, at 50.0 µM, hits give high values. In outline:
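Growth of a repair-deficient yeast mutant was monitored after compound treatment and expressed as inhibition relative to vehicle-treated cultures.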

Assay [4] is described as follows: NCI Yeast Anticancer Drug Screen. Data for the bub3 strain (AID 167). Particulars: S. cerevisiae bub3 mutant strain, at 50.0 µM, hits give high values. A digest of the protocol:
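Steps: expose the mutant yeast strain to compound; grow alongside vehicle-treated cultures; measure growth; express inhibition against the vehicle cultures.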

Assay [5] in a line: NCI Yeast Anticancer Drug Screen. Data for the mlh1 rad18 strain (AID 175). Particulars: S. cerevisiae mlh1 rad18 strain growth inhibition; at 50.0 µM; hits give high values. A digest of the protocol: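 Test agents were incubated with a yeast strain of defined genotype (DNA damage repair defect). Inhibition of growth was derived by comparison with vehicle-exposed cultures.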
Assay [6] in a line: NCI Yeast Anticancer Drug Screen. Data for the cln2 rad14 strain (AID 165).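 Also: 0% = growth equal to vehicle treated cultures.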 The following applies: S. cerevisiae cln2 rad14 strain, at 50.0 µM, hits give high values. In outline:
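Relative to vehicle controls, growth inhibition of compound-treated cln2 rad14 yeast was recorded.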

About 79,000 compounds went through this panel and 15% of them were active in at least one assay; those are over-represented in the sample as a whole. Unmarked numbers belong to inactive results. Active and inactive are the calls of the source. Rule as the data show it: active = growth inhibition above about 70%; inactive = the rest.

For `CCOC(=O)Nc1nc2cc(C(=O)OC)n(C)c2s1`, the growth inhibition in assay [1] was 19.4%; in assay [2], 23.6%; in assay [3], 25.7%; in assay [4], 7.4%; in assay [5], 18.9%.

For the compound `Nc1ccc2ncc(NCc3ccc(F)cc3)nc2c1`, the growth inhibition is -4% in assay [1]; -25.9% in assay [2]; -25.6% in assay [3]; 3.4% in assay [4]; 5.15% in assay [5].

In the case of `CC1(C)CC(O)(Cc2ccccc2)C(O)c2ccccc21` (centres undefined), the growth inhibition was 45.5% in assay [1]; 32.1% in assay [2]; 31.6% in assay [3]; 26.1% in assay [4]; 74.2% (active) in assay [5].

Consider `C1=Nc2ccccc2/C1=C/c1cccs1`, for which the growth inhibition in assay [1] was 35.5%; in assay [2] it was 37%; in assay [3] it was 12.1%; in assay [4] it was 13%; in assay [5] it was 48.8%.

`CCN1C(=NCCO)NS(=O)(=O)c2ccccc21`: the growth inhibition in assay [1] is -17.2%; in assay [2] it was 3.4%; in assay [3], -25.4%; in assay [4] it was -24.6%; in assay [5] it was 0.35%.

With `CCCCCCCCCCCCCCC(=O)Cl`, the growth inhibition in assay [1] was 9%; in assay [2], 7.25%; in assay [3], 5.8%; in assay [4], -9.95%; in assay [5], 8.85%.

Consider `c1ccc([P+](c2ccccc2)(c2ccccc2)C2c3ccccc3CCc3ccccc32)cc1`, for which the growth inhibition in assay [1] is 99.6% (active); in assay [2], 99.8% (active); in assay [3], 99.5% (active); in assay [4], 99.4% (active); in assay [5] it was 99.6% (active).

As to `Cc1cc(Cl)ccc1OCC(=O)OCCBr`, the growth inhibition in assay [1] is 3.55%; in assay [2], 17.9%; in assay [3], 5.35%; in assay [6], -23.2%; in assay [5], -8.15%.

As for `CCCC(=O)Nc1cn(COC)c(C(=O)N2C[C@@H]3C[C@]34C2=CC(=O)c2[nH]cc(C)c24)n1`, the growth inhibition is 28.2% in assay [1]; 20.4% in assay [2]; 34.4% in assay [3]; 26.2% in assay [4]; 50.8% in assay [5].

As to `C[C@H]1C(=O)CCC2[C@]3(C)CC4OC(=O)C5(CC[C@@]6(C)CCC(C)(C)CC6C45C)C3CC[C@@]21C` (some centres undefined), the growth inhibition in assay [1] is -0.7%; in assay [2], -7.25%; in assay [3] it was -25.9%; in assay [4] it was -34.9%; in assay [5] it was -15%.

Regarding `C/C(=N\N(C)C)c1sc(-n2nc(-c3ccccc3)cc2-c2ccccc2)nc1C`, the growth inhibition was 10.7% in assay [1]; -10.2% in assay [2]; 17.6% in assay [3]; 11% in assay [4]; 8.75% in assay [5].

Take `Cc1ccc(-c2cc(=O)c3cc(C)c(C)c(C(=O)O)c3o2)cc1[N+](=O)[O-]`: the growth inhibition in assay [1] was -20.7%; in assay [2], -5.1%; in assay [3], -1.05%; in assay [6] it was 12.2%; in assay [5], 31.1%.

As for `O=C(O)c1ccccc1C(=O)c1ccc(Br)cc1`, the growth inhibition is 8.4% in assay [1]; -20.7% in assay [2]; 10.8% in assay [3]; -3.45% in assay [4]; 10.1% in assay [5].

Regarding `CCOC(=O)Oc1cc2c(ccn2C)c2c1c1ccccc1n2C(=O)OCC`, the growth inhibition in assay [1] is 2.25%; in assay [2], -1.8%; in assay [3], -26.6%; in assay [4], 13.6%; in assay [5], 0.4%.

As for `COc1ccc([C@H]2CC3C(=O)N(c4ccc(OC)cc4)C(=O)C3c3[nH]c4ccccc4c32)cc1` (some centres undefined), the growth inhibition was -10.1% in assay [1]; -2.95% in assay [2]; -1.05% in assay [3]; -16.4% in assay [4]; -16.9% in assay [5].

Consider `CC(=O)/C(=C/n1c(=S)sc2ccccc21)C(=O)Nc1ccccc1C`, for which the growth inhibition in assay [1] is -3.75%; in assay [2], 0.9%; in assay [3], 54.4%; in assay [4], 9.2%; in assay [5], 41.6%.

`C/C(CC(=O)N(C(C)C)C(C)C)=N\NC(=O)c1ccncc1`: the growth inhibition is -3.45% in assay [1]; -12.3% in assay [2]; -18.9% in assay [3]; -10.7% in assay [4]; 13.8% in assay [5].

With `N#CNc1nc(N)cc(N)n1`, the growth inhibition was 2.25% in assay [1]; 9.35% in assay [2]; -1.5% in assay [3]; -1% in assay [4]; -4.6% in assay [5].

Take `CCOC1(COP(=O)(OCc2ccccc2)OCc2ccccc2)COC(COP(=O)(OCc2ccccc2)OCc2ccccc2)(OCC)CO1` (centres undefined): the growth inhibition is -30.1% in assay [1]; -25.6% in assay [2]; -16.2% in assay [3]; -3.75% in assay [4]; -22.8% in assay [5].

As to `CC1(C)CC(O)CC(O)C1` (centres undefined), the growth inhibition in assay [1] was -4.3%; in assay [2], -0.55%; in assay [3] it was -0.2%; in assay [4], -0.15%; in assay [5], -6.9%.

Consider `COC(=O)c1ccc(CSc2ccc(N)cc2)cc1`, for which the growth inhibition in assay [1] was 53.1%; in assay [2] it was 36.2%; in assay [3], 60.6%; in assay [4], 46.1%; in assay [5], 68.5%.

As for `COc1ccc(C(=O)C(C(=O)C(=O)Nc2ccc(Cl)c(Cl)c2)c2ccc(OC)cc2)cc1` (centres undefined), the growth inhibition in assay [1] was -0.6%; in assay [2], 11.2%; in assay [3], -34.4%; in assay [4], 8.95%.

On to `COC(=O)/C(C)=C/C=C/C(OC)C(OC(N)=O)/C(C)=C/C(C)C(O)C(CC(C)CC1=C(OC)C(=O)C=C(N)C1=O)OC` (centres undefined), for which the growth inhibition was 5.85% in assay [1]; 24.8% in assay [2]; 17% in assay [3]; 2.85% in assay [4]; 13.8% in assay [5].

Take `S=c1cc(-c2ccccc2)oc2ccccc12`: the growth inhibition in assay [1] is 9.35%; in assay [2] it was 10.8%; in assay [3], -1.1%; in assay [4] it was 4.85%; in assay [5], -2.8%.

On to `COc1ccc2cc(C(=O)Nc3ccc(O)c(C(=O)O)c3)ccc2c1OC`, for which the growth inhibition in assay [1] was -2.2%; in assay [2] it was 0.5%; in assay [3], -7.6%; in assay [4], 2.95%; in assay [5] it was -22.6%.

Take `COc1ccc2c3c([nH]c2c1)CCN(Cc1ccccc1)C3`: the growth inhibition is -31.1% in assay [1]; -21.6% in assay [2]; 13.8% in assay [3]; 15.2% in assay [4]; 1.1% in assay [5].

With `CCCCCCCCCCCCCCCCCCCCCCOC(=O)CCC(=O)OCCCCCCCCCCCCCCCCCCCCCC`, the growth inhibition in assay [1] was 17.2%; in assay [2], -44.3%; in assay [3] it was 17.4%; in assay [4] it was -10.8%; in assay [5], 5.75%.

With `BrC1Cc2ccccc2C(Br)Cc2ccccc21` (centres undefined), the growth inhibition in assay [1] is -7.65%; in assay [2], -5.1%; in assay [3], -1.05%; in assay [4], 4%; in assay [5] it was -9.6%.

Consider `COC(=O)c1nc(NN)[nH]c(=O)c1C`, for which the growth inhibition in assay [1] was -2.1%; in assay [2] it was -21.1%; in assay [3], -27.6%; in assay [4] it was -26.6%; in assay [5], -15.1%.

In the case of `Cc1cc(C)cc(C(=O)OC2CCCC2)c1`, the growth inhibition was 1.2% in assay [1]; 0.35% in assay [2]; -3.85% in assay [3]; -5.2% in assay [4]; 22.9% in assay [5].

For the compound `O=C(COCC(=O)N/N=C/c1c(O)ccc2ccccc12)N/N=C/c1c(O)ccc2ccccc12`, the growth inhibition in assay [1] is -2%; in assay [2], -13%; in assay [3] it was -5.25%; in assay [4] it was -1%; in assay [5] it was 6.9%.

`CCCS(=O)(=O)N1CCC(C)CC1`: the growth inhibition in assay [1] was 5.7%; in assay [2] it was -21.1%; in assay [6], -8.65%; in assay [4], -8.55%; in assay [5], 1.6%.

For the origin of these results see PubChem BioAssay (NCI).
